The panel holds about 83,000 compounds, 20% with a hit somewhere; the sample as a whole holds those more often.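 Negative percent growth values reflect cell death: -40 means 40% of the cells present at the start died, and -100 means all died.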 Activity calls are given as the source filed them. The calls were made as follows: active = growth percent below 10; inactive = the rest.
Experiments:
Test in all cases: NCI-60 one-dose screen, 48 h (100 = growth as untreated, 0 = no growth, -100 = all killed)
Conditions in all cases: 10 µM unless noted
HCT-15 colon = system: HCT-15 colon
HT29 colon = system: HT29 colon
SNB-75 CNS = system: SNB-75 CNS
SNB-19 CNS = system: SNB-19 CNS
U251 CNS = system: U251 CNS
PC-3 prostate = system: PC-3 prostate
SK-MEL-5 melanoma = system: SK-MEL-5 melanoma
UACC-62 melanoma = system: UACC-62 melanoma
LOX IMVI melanoma = system: LOX IMVI melanoma
SK-MEL-28 melanoma = system: SK-MEL-28 melanoma

Measured: growth

Cc1ccc(S(=O)(=O)Nc2cc(Sc3ccccc3)c(O)c3ccccc23)cc1
active: LOX IMVI melanoma 2.72%
inactive: HCT-15 colon 91.9% | HT29 colon 120% | SNB-75 CNS 98.4% | SNB-19 CNS 105% | U251 CNS 16.1% | PC-3 prostate 34.6% | SK-MEL-5 melanoma 41.8% | UACC-62 melanoma 42.9% | SK-MEL-28 melanoma 84.8%

N#CC(Cc1cccc2ccccc12)c1cc2ccccc2[nH]1 (stereo not given)
inactive: HCT-15 colon 88% | HT29 colon 95.7% | SNB-75 CNS 88.3% | SNB-19 CNS 98.2% | U251 CNS 92.3% | PC-3 prostate 74.8% | SK-MEL-5 melanoma 95.6% | UACC-62 melanoma 70% | LOX IMVI melanoma 90.9% | SK-MEL-28 melanoma 102%

C=C1C(=O)O[C@H]2[C@H]1CC/C(COC(=O)NCc1ccc(Cn3c(=O)sn(CCCI)c3=O)cc1)=C\CC[C@@]1(C)O[C@@H]21
inactive: HCT-15 colon 26.9% | SNB-75 CNS 71.7% | SNB-19 CNS 96.2% | U251 CNS 50.9% | PC-3 prostate 49.2% | SK-MEL-5 melanoma 91.9% | UACC-62 melanoma 15.6%
active: HT29 colon -46.1% | LOX IMVI melanoma -24.5% | SK-MEL-28 melanoma 4.93%

[2H]C([2H])([2H])Oc1cccc(/C=C/C(=O)/C=C(/C=C/c2cccc(OC([2H])([2H])[2H])c2OC([2H])([2H])[2H])OB(F)F)c1OC([2H])([2H])[2H]
inactive: HCT-15 colon 58.3% | HT29 colon 86.3% | SNB-75 CNS 55.2% | SNB-19 CNS 89.1% | U251 CNS 58.8% | PC-3 prostate 74.3% | SK-MEL-5 melanoma 98.6% | UACC-62 melanoma 66.6% | LOX IMVI melanoma 54.6% | SK-MEL-28 melanoma 88.5%

Cc1ccc(Cl)cc1N1CCN(C(=O)[C@@H]2C[C@@H]2c2ccc(F)cc2)CC1
inactive: HCT-15 colon 85.4% | HT29 colon 72.7% | SNB-75 CNS 96.2% | SNB-19 CNS 92% | U251 CNS 90% | PC-3 prostate 69.1% | SK-MEL-5 melanoma 80.7% | UACC-62 melanoma 69.7% | LOX IMVI melanoma 97.6% | SK-MEL-28 melanoma 103%

O=S(=O)(Nc1ccc(F)cc1)c1ccc(-c2cnc(C3CC3)o2)cc1
active: HT29 colon 7.98% | SNB-75 CNS 0.813%
inactive: HCT-15 colon 19.9% | SNB-19 CNS 29.7% | U251 CNS 21% | PC-3 prostate 31.2% | SK-MEL-5 melanoma 25.5% | UACC-62 melanoma 27.5% | LOX IMVI melanoma 51.5% | SK-MEL-28 melanoma 56.2%
